Where “and” joins values, the source holds several entries; their conditions need not be identical. Equal entries are not always repeated. The whole screen tested about 16,000 compounds, of which about 4,000 (25%) were called active. Another 26% or so got no clear call; they are omitted. Calls follow the shape of the dose curve; as a rule, active = well fitted curve in the direction sought with a large enough effect; inconclusive = small, poorly fitted or top-dose-only effect, or effect the other way; inactive = no such curve, though single readings can be large or run the other way. The list is a sample of the results. Some compounds were tested as several samples or in several runs, with calls that do not always agree.
target: Cytochrome P450 2C9 (Homo sapiens) (UniProt P11712); experiment: Cytochrome panel assay with activity outcomes; details: recombinant CYP, pro-luciferin dealkylation, luminescence, p450-cyp2c9; series mostly up to 57.1 µM; activity, negative = inhibition: at the top concentration
Sequence (P11712 whole entry, looked up): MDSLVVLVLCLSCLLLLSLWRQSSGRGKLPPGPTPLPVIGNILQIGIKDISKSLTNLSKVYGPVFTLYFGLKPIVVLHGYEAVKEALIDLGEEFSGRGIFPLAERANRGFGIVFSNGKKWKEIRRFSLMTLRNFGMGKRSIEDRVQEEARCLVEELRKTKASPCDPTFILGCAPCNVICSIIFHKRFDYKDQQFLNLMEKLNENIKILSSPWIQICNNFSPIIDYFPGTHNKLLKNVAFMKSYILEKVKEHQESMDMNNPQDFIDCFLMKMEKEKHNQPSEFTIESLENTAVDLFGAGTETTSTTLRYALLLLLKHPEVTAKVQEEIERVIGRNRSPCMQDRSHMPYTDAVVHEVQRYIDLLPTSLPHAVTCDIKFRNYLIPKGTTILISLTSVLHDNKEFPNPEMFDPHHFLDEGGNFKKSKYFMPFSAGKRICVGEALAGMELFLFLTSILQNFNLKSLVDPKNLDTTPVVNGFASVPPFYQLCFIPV
% is scaled to controls: 0 for no effect and ±100 for the full control effect.

activity, negative = inhibition, inactive:
N#Cc1cccc(-c2cncnc2NCc2cccnc2)c1 6.75% [at 2.29 µM]
Nc1ncnc2c1nc(-c1ccccc1)n2[C@H]1O[C@@H](CO)[C@@H](O)[C@H]1O 9.27% [at 11.4 µM]
CCN(CC)C(=O)COc1ccc(S(=O)(=O)N2CCOCC2)cc1 -37.4%
Cc1cccc(NC(=O)c2ccc([N+](=O)[O-])o2)n1 -15.3%
O=C(O)[C@H](CCc1ccccn1)c1ccccc1 -5.61% [at 11.4 µM]
Cn1c(=O)c2[nH]c([C@@H]3CC(=O)C[C@H](c4nc5c([nH]4)c(=O)n(C)c(=O)n5C)N3)nc2n(C)c1=O 2.38% [at 11.4 µM]
O=C(c1ccccc1)c1cc(F)c(N2CCOCC2)cc1Cl -25.9%
COc1ccccc1CN1CC[C@@]2(CCCN(C(=O)c3ccco3)C2)C1 5.94%
COCCNC(=O)c1cn(Cc2c(F)cccc2Cl)nn1 -7.08%
CCn1c(=O)[nH]c2ccccc2c1=O 17.7%
CCCCSc1nc(C)cc(NC(=S)Nc2ccc(OC)cc2)n1 -28%
O=C(O)CSSCC(=O)O 22.5% [at 11.4 µM]
O=C(NNS(=O)(=O)c1ccccc1)c1cccnc1 2.91% [at 11.4 µM]
CC(C)(C)COS(=O)OCC(C)(C)C -7.38% [at 11.4 µM]
C/C(CCC(=O)OC[C@@H]1O[C@H](C#Cc2ccccc2)C=C[C@@H]1Oc1ccc(C)cc1)=N/OC[C@@H](C)[C@H](OCc1ccccc1)C(C)C 12.5% [at 11.4 µM]
C#CCCCO/N=C1/C[C@@H](O)[C@@H](O)[C@@H]2[C@@H]3C(=O)N(CC)C(=O)[C@H]3CC[C@@H]12 0.179% [at 11.4 µM]
Cc1ccc(=O)n(-c2ccccc2)c1 -14.5%
O=C(O)CCC(=O)CCC(=O)c1ccccc1 5.67%
CCN=C(Nc1ccc(Cl)cc1)c1cccnc1 -9.1%
NC(N)=NNC(=O)C(=O)O -4.6% [at 11.4 µM]
COc1ccc(NC(=O)N2CCCC3(CCN(C(=O)c4csnn4)CC3)C2)cc1 5.13%
S=C(Nc1ccccc1)N1CCCCC1 -28.5%
CC(=O)OC[C@@H]1O[C@@H](O/N=C2/C[C@@H](O)[C@@H](O)[C@@H]3[C@@H]4C(=O)N(C5CCCCC5)C(=O)[C@H]4CC[C@H]23)[C@H](OC(C)=O)[C@H](OC(C)=O)[C@@H]1OC(C)=O 9.42% [at 11.4 µM]
CC(C)(CO)N1CCN(C(=S)Nc2ccccc2)CC1 10.3% [at 11.4 µM]
COc1ccc(CNc2ncncc2-c2cccc(NS(C)(=O)=O)c2)c(OC)c1 -18.5% [at 2.29 µM]
NS(=O)(=O)c1ccc(N=Nc2nc3[nH]c(=O)[nH]c(=O)c3[nH]2)cc1 0.503% [at 11.4 µM]
CC(=O)Oc1cc(C(F)(F)F)ccc1C(=O)O 5.83% [at 25.6 µM]
CO[C@@H]1COC(=O)CC=C[C@@H](C)[C@@H]2C=C[C@H](O)[C@@H](COC(=O)[C@H](C)NC(=O)CC=C[C@H]1C)O2 -4.45% [at 11.4 µM]

AC50, inactive:
COc1cccc(Nc2ncc3nc(C)c(=O)n(C4CC4)c3n2)c1
CN1CCN(c2ncc3nc(-c4cccs4)c(=O)n(C[C@H]4CCCO4)c3n2)CC1

AC50, active:
Cc1cccc2c1OCC/C2=N\NC(=O)COc1ccccc1 15.8 µM
O=C(Nc1ccc(Cl)cc1Cl)c1cccc(N2C(=O)C=CC2=O)c1 11.2 µM
CN(C1CCCCC1)S(=O)(=O)c1ccc(NC(=S)NC(=O)c2cccs2)cc1 0.891 µM
Cc1ccc(-c2csc3ncnc(NCCN4CCOCC4)c23)cc1 14.1 µM
COc1cccc(Nc2nc(-c3ccc(O)cc3)cs2)c1 3.98 µM
CC(C)=CC(=O)Nc1nnc(C(C)C)s1 10 µM
O=C(N/N=C\c1ccc(-c2ccccc2[N+](=O)[O-])o1)C1COc2cc3ccccc3cc2O1 (stereo not given) 1 µM
COc1cc(/C=N/NC(=O)c2cccs2)ccc1OCc1ccccc1 2.24 µM
O=C(c1ccncc1)N1CCC2(CC1)CN(C(c1ccccc1)c1ccccc1)C2 10 µM
O=C(Oc1ccccc1)N1CCC[C@@]2(CCN(c3ncccn3)C2)C1 10 µM
Cc1ccc(Cl)cc1N1CCN(S(=O)(=O)c2ccc3c(c2)OCCO3)CC1 2.82 µM
N#Cc1ccc(CN2CCCC3(CCN(S(=O)(=O)c4ccccc4)CC3)C2)cc1 12.6 µM
CC(=O)c1ccc(NC(=O)C2(c3ccccc3)CCOCC2)cc1 5.01 µM
CC(C(=O)NC1CCCC1)N(C(=O)c1ccc(-c2ccccc2)[nH]1)c1ccccc1F (stereo not given) 5.01 µM

AC50, inactive and 7.94 µM (active):
COc1ccc(NC(=O)c2ccc(-c3ccc(-c4noc(C)n4)cc3C)cc2)cc1N1CCN(C)CC1

Reference: PubChem BioAssay AID1851 (National Center for Advancing Translational Sciences (NCATS), 2009)
